{"source": "PubChem BioAssay (Tox21)", "key": {"[1]": {"molecular_target": "Glucocorticoid receptor (Homo sapiens) (UniProt P04150)", "sequence (P04150 whole entry, looked up)": "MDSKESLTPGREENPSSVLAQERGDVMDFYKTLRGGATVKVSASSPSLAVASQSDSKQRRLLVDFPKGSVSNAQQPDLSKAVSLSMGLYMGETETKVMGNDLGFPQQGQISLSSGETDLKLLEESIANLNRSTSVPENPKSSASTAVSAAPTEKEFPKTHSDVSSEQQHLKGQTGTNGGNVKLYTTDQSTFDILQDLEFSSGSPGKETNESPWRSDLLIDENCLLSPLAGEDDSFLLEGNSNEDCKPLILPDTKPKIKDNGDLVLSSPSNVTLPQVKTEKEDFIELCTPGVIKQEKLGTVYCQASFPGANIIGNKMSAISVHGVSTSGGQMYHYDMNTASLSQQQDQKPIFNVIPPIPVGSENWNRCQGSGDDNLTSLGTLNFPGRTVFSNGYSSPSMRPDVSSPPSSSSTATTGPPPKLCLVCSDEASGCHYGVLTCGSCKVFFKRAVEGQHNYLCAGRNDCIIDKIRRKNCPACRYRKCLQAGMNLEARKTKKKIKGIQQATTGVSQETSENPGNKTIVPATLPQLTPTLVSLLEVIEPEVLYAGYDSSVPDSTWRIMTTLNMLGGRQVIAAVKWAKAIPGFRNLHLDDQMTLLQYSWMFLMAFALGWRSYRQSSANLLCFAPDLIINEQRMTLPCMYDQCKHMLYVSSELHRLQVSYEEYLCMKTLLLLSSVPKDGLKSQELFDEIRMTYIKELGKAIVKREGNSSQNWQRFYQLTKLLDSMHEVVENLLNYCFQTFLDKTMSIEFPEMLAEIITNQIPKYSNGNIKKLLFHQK", "experiment": "qHTS assay to identify small molecule antagonists of the glucocorticoid receptor (GR) signaling pathway (AID 720692; active = well fitted inhibition curve with a large enough effect in the signal ratio in the repeat runs, not every such curve was filed as active; the % refers to the signal ratio)", "summary_of_the_method": "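Tox21 10K library screened in concentration-response for blockade of dexamethasone (5 nM final)-induced GRE-bla reporter activity in HeLa cells; 18 h treatment, fluorescence read.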"}, "[2]": {"molecular_target": "Aryl hydrocarbon receptor (Homo sapiens) (UniProt P35869)", "sequence (P35869 whole entry, looked up)": "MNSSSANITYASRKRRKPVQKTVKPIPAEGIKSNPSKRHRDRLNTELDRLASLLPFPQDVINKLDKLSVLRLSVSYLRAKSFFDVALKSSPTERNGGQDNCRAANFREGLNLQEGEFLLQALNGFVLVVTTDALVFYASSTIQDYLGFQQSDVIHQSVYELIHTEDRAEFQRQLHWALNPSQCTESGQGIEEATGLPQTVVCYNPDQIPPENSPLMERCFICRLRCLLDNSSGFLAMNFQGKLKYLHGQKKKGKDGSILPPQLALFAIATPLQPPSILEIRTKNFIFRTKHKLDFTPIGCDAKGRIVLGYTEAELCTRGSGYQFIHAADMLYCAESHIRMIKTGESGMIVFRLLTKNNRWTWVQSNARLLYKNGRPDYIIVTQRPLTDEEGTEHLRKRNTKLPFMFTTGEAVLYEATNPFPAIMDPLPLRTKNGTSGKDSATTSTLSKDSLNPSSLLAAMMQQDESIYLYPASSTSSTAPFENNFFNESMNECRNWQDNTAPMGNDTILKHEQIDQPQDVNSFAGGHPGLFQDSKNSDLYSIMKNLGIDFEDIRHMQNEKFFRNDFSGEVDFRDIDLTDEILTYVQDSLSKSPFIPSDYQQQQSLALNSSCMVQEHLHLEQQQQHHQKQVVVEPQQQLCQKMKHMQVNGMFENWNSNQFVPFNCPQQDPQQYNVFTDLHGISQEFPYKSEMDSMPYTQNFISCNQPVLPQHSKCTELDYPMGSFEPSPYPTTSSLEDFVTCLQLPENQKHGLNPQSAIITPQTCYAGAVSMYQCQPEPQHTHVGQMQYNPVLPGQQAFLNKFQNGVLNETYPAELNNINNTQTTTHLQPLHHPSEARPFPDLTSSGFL", "experiment": "qHTS assay to identify small molecule that activate the aryl hydrocarbon receptor (AhR) signaling pathway (AID 743085); also: nearly all actives have a fitted effect of over 15% in size", "summary_of_the_method": "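Stably transfected human liver carcinoma cells (HG2L7.5c1; 20 DRE-firefly luciferase) were incubated 5 h, dosed, and kept 24 h at 37C. Agonism was scored from increased luciferase luminescence.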"}, "[3]": {"experiment": "qHTS assay to identify small molecule agonists of H2AX (AID 1224845; active = well fitted activation curve with a large enough effect in the signal ratio in the repeat runs, not every such curve was filed as active; the % refers to the signal ratio)", "summary_of_the_method": "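Phospho-H2AX Ser139 measured by HTRF (ex 320 nm; em 665 and 620 nm) after 24 hr antibody incubation. Compounds, 15 concentrations, 0.76% DMSO, were applied to CHO-K1 cells for 3hr at 37C before lysis.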"}, "[4]": {"experiment": "qHTS assay to identify small molecule agonists of the estrogen related receptor (ERR) signaling pathway from Tox21 library (AID 1224849; calls by dose curve; also: nearly all actives have a fitted effect of over 15% in size)", "conditions": "ERR reporter cell line, ONE-Glo luciferase, 18 h; at 92.4 µM (top of the series) unless noted", "summary_of_the_method": "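Tox21 compounds tested for ERR agonism in an NTP reporter cell line: 18 h treatment at 37 C, then ONE-Glo luminescence.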"}, "[5]": {"molecular_target": "Acetylcholinesterase (Homo sapiens) (UniProt P22303)", "sequence (P22303 whole entry, looked up)": "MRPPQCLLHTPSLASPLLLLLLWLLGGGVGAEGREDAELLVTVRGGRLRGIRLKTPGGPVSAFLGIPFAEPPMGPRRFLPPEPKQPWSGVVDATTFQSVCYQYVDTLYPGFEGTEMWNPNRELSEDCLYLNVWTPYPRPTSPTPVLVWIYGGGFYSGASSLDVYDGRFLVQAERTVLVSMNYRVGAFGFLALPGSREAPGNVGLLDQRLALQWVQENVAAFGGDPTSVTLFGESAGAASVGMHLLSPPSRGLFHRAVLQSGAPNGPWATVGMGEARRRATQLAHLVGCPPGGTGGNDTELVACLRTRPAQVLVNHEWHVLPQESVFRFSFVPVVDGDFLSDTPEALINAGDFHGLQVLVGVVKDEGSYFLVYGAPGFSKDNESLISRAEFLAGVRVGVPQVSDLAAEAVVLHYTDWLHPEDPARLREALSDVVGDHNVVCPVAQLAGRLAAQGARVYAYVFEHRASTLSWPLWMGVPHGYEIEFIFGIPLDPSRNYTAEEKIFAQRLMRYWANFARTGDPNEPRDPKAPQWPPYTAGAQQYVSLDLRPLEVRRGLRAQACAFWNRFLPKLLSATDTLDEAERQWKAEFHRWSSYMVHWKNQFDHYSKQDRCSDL", "experiment": "Acetylcholinesterase (AChE) small molecule antagonists: colormetric cell-based qHTS assay (AID 1347395; calls by dose curve; also: nearly all actives have a fitted effect of over 30% in size)", "summary_of_the_method": "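After overnight attachment at 37 C, SH-SY5Y cells get 30 min compound exposure; detection cocktail (acetylthiocholine, DTNB) then incubates 90 min at 37 C, and absorbance reflects AChE-generated thiocholine.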"}, "[6]": {"molecular_target": "Acetylcholinesterase (Homo sapiens) (UniProt P22303)", "experiment": "Acetylcholinesterase (AChE) small molecule antagonists: enzyme-based qHTS assay (AID 1347397; calls by dose curve; also: nearly all actives have a fitted effect of over 55% in size)", "conditions": "Potency: AChE enzyme activity inhibition; outcome: AChE enzyme activity inhibition", "summary_of_the_method": "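First, recombinant human AChE (50 mU/mL as dispensed) received test compound or DMSO. Second, plates stood 30 min at room temperature. Third, DTNB and acetylthiocholine were added, followed by 10 min at room temperature and colorimetric detection.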"}, "[7]": {"molecular_target": "Acetylcholinesterase (Homo sapiens) (UniProt P22303)", "experiment": "Acetylcholinesterase (AChE) small molecule antagonists: fluorescence cell-based qHTS assay (AID 1347398; calls by dose curve; also: nearly all actives have a fitted effect of over 50% in size)", "conditions": "Potency: AChE activity; outcome: AChE activity", "summary_of_the_method": "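Homogeneous quantitative HTS format. SH-SY5Y cells seeded at 2,000 per well settle overnight at 37 C. Compound pretreatment runs 30 min (37 C, 5% CO2); substrate/probe mix then reacts 40 min at RT before reading 490/520 nm.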"}, "[8]": {"molecular_target": "Acetylcholinesterase (Homo sapiens) (UniProt P22303)", "experiment": "Acetylcholinesterase (AChE) small molecule antagonists: enzyme-based qHTS assay with human liver microsomes (AID 1347399; calls by dose curve; also: nearly all actives have a fitted effect of over 60% in size)", "conditions": "Potency: qHTS inhibition; outcome: qHTS inhibition", "summary_of_the_method": "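Recombinant human AChE (50 mU/mL in the enzyme mix) and human liver microsomes (0.25 mg/mL final) were preincubated with compound and NADPH (0.25 mg/mL final) for 30 min at 37 C. Acetylthiocholine/DTNB was then added; thiocholine was read colorimetrically after 10 min at room temperature.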"}, "[9]": {"experiment": "qHTS assay to identify small molecule antagonists of the estrogen related receptor (ERR) signaling pathway (AID 1224819; also: potency is read from the fitted curve at half-maximal effect; nearly all actives have a fitted effect of over 50% in size)", "summary_of_the_method": "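Compounds dissolved in DMSO were pin-transferred onto ERR cells that had been plated 6 h earlier, and cells were then incubated 18 h at 37 C; signal was luciferase luminescence via One-Glo.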"}, "[10]": {"experiment": "qHTS assay to identify small molecule antagonists of the estrogen related receptor signaling pathway with the pleiotropic PPARgamma coactivator (PGC) cell viability counter screen (AID 1224822; also: potency is read from the fitted curve at half-maximal effect)", "summary_of_the_method": "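Counter screen for cell viability: PGC/ERR cells, 6 h pre-incubation after plating, 17.5 h compound exposure at 37 C, fluorescence from CellTiter-Fluor after 30 min.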"}, "[11]": {"experiment": "qHTS assay to identify small molecule agonists of the estrogen related receptor signaling pathway with the pleiotropic PPARgamma coactivator (PGC) (AID 1224823)", "summary_of_the_method": "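In this quantitative high-throughput screen, an 18 h, 37 C treatment of PGC/ERR cells with compounds in DMSO preceded a One-Glo luminescence read taken after 30 min at room temperature.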"}, "[12]": {"experiment": "qHTS assay to identify small molecule agonists of the estrogen related receptor (ERR) signaling pathway (AID 1224820)", "summary_of_the_method": "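Following a 6 h settling period, 2,000 ERR cells per well receive DMSO-dissolved compounds by pin tool and incubate 18 h at 37 C; agonist activity is scored from One-Glo luminescence read 30 min post-addition.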"}}, "note": "Values without a mark were called inactive. Results filed as inconclusive are left out. A call without a number means that no potency is given here. Calls of active or inactive are those of the source. Unless noted, calls follow the shape of the dose curve; as a rule, active = well fitted curve in the direction sought with a large enough effect in the repeat runs; inconclusive = weak or mixed curves; inactive = no such curve, though single readings can be large; an effect the other way counts as inactive or inconclusive.", "data": [{"smiles": "CNc1ccccc1", "values": [{"measurement": "Potency", "setting": "[1]", "result": "inactive"}, {"measurement": "Potency", "setting": "[2]", "result": "inactive"}, {"measurement": "Potency", "setting": "[3]", "result": "inactive"}, {"measurement": "activity change, positive = activation", "setting": "[4]", "result": -1.42, "unit": "%"}, {"measurement": "Potency", "setting": "[5]", "result": "inactive"}, {"measurement": "Potency", "setting": "[6]", "result": "inactive"}, {"measurement": "Potency", "setting": "[7]", "result": "inactive"}, {"measurement": "Potency", "setting": "[8]", "result": "inactive"}]}, {"smiles": "C/C=C(/C)C(=O)O[C@H]1C(C)=C2[C@H]([C@@H]1OC(=O)CCCCCCC)[C@@](C)(OC(C)=O)C[C@H](OC(=O)CCC)[C@@]1(O)[C@H]2OC(=O)[C@@]1(C)O", "values": [{"measurement": "Potency", "setting": "[9]", "result": "246 nM (active)"}, {"measurement": "Potency", "setting": "[10]", "result": "8.1 µM (active)"}, {"measurement": "Potency", "setting": "[11]", "result": "inactive"}]}, {"smiles": "O=[N+]([O-])/C=C/c1ccc2c(c1)OCO2", "values": [{"measurement": "Potency", "setting": "[12]", "result": "inactive"}, {"measurement": "Potency", "setting": "[10]", "result": "22 µM (active)"}, {"measurement": "Potency", "setting": "[11]", "result": "inactive"}]}]}
